From PubChem BioAssay
Active and inactive are the calls of the source.

What was measured:
[1] = small molecules captured by biotinylated probe aFSTL3 – biochemical, small-molecule microarray, fluorescence 635/667, stem cell growth factor project, primary screen (AID 1064); details: higher = more signal;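 also: measures binding of the biotinylated anti-FSTL3 antibody to printed compounds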
[2] = binders from COS7 lysate, DM2A8 probe, primary screen, torsin A project, cell lysate, small-molecule microarray, fluorescence 635/667 (AID 1065); details: higher = more signal, COS7 lysate expressing mutant human TOR1A
[3] = small molecules captured by biotinylated probe aFGF2 – biochemical, small-molecule microarray, fluorescence 635/667, stem cell growth factor project, primary screen (AID 1067); details: higher = more signal;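 also: measures binding of biotinylated aFGF2 protein to printed compounds on slides; z-score merges feature fluorescence and signal-to-noise across triplicate slides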
[4] = small molecules captured by biotinylated probe aFGF10 – biochemical, small-molecule microarray, fluorescence 635/667, stem cell growth factor project, primary screen (AID 1071); details: higher = more signal;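 also: score merges 667 nm spot intensity and signal to noise from triplicate slides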
[5] = target: Neurogenic locus notch homolog protein 2 (Homo sapiens) (UniProt Q04721); assay: small molecules binding Notch2 protein – biochemical, small-molecule microarray, 635 nm fluorescence, stem cell growth factors, primary screen (AID 1073); details: higher = more signal
[6] = target: Pro-neuregulin-1, membrane-bound isoform (Homo sapiens) (UniProt Q02297); assay: small molecules binding neuregulin-1 protein – biochemical, small-molecule microarray, fluorescence 635/667, psychiatric disease protein project, primary screen (AID 1075); details: NRG1 binding, 635 nm fluorescence, higher = more signal;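 also: score combines 667 nm spot fluorescence with signal to noise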
[7] = tested on: Neuregulin-1 EGF-like domain; assay: small molecules binding NRG1 EGF domain – biochemical, small-molecule microarray, 635 nm fluorescence, primary screen (AID 1081); details: higher = more signal;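 also: binding of the protein to compounds printed on small-molecule microarray slides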
[8] = FRG1 expression reporter modulators in myotubes – cell-based, C2C12 myotubes, firefly/Renilla luciferase, luminescence, FRG1 inhibition for FSHD, primary screen (AID 1084); details: FRG1 promoter luciferase, higher = more signal, called active from +8 up or from −8 down
[9] = small molecules captured by biotinylated probe aFST – biochemical, small-molecule microarray, fluorescence 635/667, stem cell growth factor project, primary screen (AID 1086); details: higher = more signal;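 also: score merges 667 nm fluorescence with signal-to-noise of each printed compound spot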
[10] = binders of probe aHhip on microarray, primary screen, stem cell growth factor project, biochemical, small-molecule microarray, fluorescence 635/667 (AID 1087); details: higher = more signal;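 also: score merges spot fluorescence at 667nm with spot signal to noise ratio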
[11] = tested on: PRMT1 (protein arginine N-methyltransferase 1); assay: small molecules binding arginine methyltransferase PRMT1 – biochemical, small-molecule microarray, 635 nm fluorescence, primary screen (AID 1088); details: higher = more signal;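 also: binding of Prmt1 protein to compounds spotted on small-molecule microarray slides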
[12] = growth effects on S. cerevisiae YJM789 – YJM789 clinical isolate, OD600, 24 h, basal, primary screen (AID 1089); details: higher = more signal, called active from +8 up or from −8 down;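 also: growth of clinical yeast isolate S. cerevisiae YJM 789 seeded 1000 cells per well; test concentration not given here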
[13] = S. pombe growth modifiers, basal conditions – strain 972, OD600, 24 h, no modulator, primary screen (AID 1090);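 also: basal condition with compound alone and no growth modifier present; test concentration not given here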; details: S. pombe 972 growth, higher = more signal, called active from +8 up or from −8 down
[14] = budding yeast growth modifiers under rapamycin – strain BY4716, OD600, 96 h, primary screen (AID 1091); also: test concentration not given here; details: S. cerevisiae BY4716 + rapamycin, higher = more signal, called active from +8 up or from −8 down
[15] = target: Torsin-1A-interacting protein 2 (Homo sapiens) (UniProt Q8NFQ8); assay: small molecules binding lysate-expressed LULL1 – cell lysate, human LULL1 lysate, 635/667 nm fluorescence, primary screen (AID 1092); details: small-molecule microarray, hLULL1 lysate binding, 635 nm fluorescence; higher = more signal;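 also: probe is lysate of COS7 cells overexpressing human LULL1; score merges per-feature 667 nm fluorescence with signal-to-noise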
[16] = optical density change of DRC41 E. coli – strain DRC41, OD650, 24 h, E. coli filamentation project, primary screen (AID 1093);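 also: MC1000 strain lacking acrAB efflux and sulA so SOS filamentation is blocked; test concentration not given here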; details: E. coli DRC41 growth, higher = more signal, called active from +8 up or from −8 down
[17] = probe aLefty2 binding to arrayed compounds – biochemical, biotinylated probe, 635/667 nm fluorescence, primary screen (AID 1094); details: small-molecule microarray, higher = more signal;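 also: score merges spot fluorescence near 667 nm with spot signal-to-noise ratio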
[18] = tested on: Noggin (protein binding on small-molecule microarray); assay: small molecules binding Noggin protein – biochemical, 635/667 nm fluorescence, primary screen (AID 1095); details: 635 nm fluorescence, higher = more signal;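 also: score merges 667 nm feature fluorescence with signal to noise over triplicate slides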
[19] = target: Neurogenic locus notch homolog protein 3 (Homo sapiens) (UniProt Q9UM47); assay: small molecules binding NOTCH3 protein – biochemical, 635/667 nm fluorescence, primary screen (AID 1096); details: small-molecule microarray, 635 nm fluorescence, higher = more signal
[20] = probe aEGFR binding to arrayed compounds – biochemical, biotinylated probe, 635/667 nm fluorescence, primary screen (AID 1097); details: small-molecule microarray, higher = more signal;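 also: probe is a biotinylated anti-EGFR antibody binding compounds printed on slides; score combines fluorescence near 667 nm and signal to noise of each spot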

Chain of Neurogenic locus notch homolog protein 3 (Homo sapiens) (Q9UM47 whole entry, looked up): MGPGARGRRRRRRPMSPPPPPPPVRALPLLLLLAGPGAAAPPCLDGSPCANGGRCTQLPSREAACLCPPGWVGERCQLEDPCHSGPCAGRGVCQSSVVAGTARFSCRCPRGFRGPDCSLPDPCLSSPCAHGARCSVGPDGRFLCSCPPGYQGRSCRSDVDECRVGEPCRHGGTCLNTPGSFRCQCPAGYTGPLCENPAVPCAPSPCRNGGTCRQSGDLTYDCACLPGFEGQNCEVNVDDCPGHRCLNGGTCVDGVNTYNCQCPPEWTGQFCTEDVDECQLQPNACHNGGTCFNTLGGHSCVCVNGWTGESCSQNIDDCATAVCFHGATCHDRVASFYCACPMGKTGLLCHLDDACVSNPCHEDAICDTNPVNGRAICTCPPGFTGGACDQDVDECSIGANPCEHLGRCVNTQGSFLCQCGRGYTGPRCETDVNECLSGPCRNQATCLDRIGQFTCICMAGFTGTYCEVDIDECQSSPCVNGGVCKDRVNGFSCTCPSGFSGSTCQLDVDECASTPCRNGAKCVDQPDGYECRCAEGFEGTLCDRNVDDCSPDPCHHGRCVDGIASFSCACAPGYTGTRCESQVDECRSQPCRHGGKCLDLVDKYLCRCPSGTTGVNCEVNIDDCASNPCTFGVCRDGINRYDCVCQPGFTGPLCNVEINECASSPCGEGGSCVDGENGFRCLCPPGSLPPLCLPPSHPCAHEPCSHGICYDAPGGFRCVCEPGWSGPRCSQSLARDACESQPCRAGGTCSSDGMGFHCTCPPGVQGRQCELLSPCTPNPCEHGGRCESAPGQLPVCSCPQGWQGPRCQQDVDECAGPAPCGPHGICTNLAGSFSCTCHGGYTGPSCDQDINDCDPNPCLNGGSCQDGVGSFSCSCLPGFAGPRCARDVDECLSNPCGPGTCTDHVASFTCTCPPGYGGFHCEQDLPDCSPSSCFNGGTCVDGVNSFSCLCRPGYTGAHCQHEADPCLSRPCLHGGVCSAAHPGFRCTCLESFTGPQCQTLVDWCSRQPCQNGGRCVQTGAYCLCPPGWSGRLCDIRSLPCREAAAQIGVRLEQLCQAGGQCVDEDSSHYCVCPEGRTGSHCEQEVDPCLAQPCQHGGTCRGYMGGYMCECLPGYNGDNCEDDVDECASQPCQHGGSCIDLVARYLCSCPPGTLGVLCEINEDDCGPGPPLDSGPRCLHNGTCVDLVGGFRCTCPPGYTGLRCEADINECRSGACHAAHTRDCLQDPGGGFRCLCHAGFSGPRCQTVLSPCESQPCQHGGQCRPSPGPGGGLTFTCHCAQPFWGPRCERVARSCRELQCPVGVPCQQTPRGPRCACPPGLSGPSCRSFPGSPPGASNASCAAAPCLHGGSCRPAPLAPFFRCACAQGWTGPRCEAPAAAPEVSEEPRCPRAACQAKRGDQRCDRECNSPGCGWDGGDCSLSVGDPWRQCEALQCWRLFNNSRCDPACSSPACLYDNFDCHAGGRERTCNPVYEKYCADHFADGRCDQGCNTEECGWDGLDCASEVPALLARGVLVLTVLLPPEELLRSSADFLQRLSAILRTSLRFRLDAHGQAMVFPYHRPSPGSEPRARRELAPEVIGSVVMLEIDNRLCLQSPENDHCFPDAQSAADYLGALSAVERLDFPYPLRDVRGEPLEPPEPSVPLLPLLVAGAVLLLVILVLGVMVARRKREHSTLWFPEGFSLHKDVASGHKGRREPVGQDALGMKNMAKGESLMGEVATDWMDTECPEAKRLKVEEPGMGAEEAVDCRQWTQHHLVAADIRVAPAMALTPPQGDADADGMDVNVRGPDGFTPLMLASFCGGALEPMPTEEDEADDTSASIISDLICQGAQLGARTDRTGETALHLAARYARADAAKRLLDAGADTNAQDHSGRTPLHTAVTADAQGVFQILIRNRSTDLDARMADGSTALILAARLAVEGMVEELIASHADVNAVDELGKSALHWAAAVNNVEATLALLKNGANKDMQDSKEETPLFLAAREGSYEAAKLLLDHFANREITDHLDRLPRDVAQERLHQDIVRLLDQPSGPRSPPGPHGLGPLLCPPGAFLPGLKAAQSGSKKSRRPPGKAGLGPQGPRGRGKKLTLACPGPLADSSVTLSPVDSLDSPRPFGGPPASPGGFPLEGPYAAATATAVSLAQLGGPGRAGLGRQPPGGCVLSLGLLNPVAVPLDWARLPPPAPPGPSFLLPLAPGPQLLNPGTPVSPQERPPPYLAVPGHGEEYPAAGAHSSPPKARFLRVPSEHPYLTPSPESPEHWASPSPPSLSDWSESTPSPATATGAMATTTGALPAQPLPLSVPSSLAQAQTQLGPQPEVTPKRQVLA
Chain of Torsin-1A-interacting protein 2 (Homo sapiens) (Q8NFQ8 whole entry, looked up): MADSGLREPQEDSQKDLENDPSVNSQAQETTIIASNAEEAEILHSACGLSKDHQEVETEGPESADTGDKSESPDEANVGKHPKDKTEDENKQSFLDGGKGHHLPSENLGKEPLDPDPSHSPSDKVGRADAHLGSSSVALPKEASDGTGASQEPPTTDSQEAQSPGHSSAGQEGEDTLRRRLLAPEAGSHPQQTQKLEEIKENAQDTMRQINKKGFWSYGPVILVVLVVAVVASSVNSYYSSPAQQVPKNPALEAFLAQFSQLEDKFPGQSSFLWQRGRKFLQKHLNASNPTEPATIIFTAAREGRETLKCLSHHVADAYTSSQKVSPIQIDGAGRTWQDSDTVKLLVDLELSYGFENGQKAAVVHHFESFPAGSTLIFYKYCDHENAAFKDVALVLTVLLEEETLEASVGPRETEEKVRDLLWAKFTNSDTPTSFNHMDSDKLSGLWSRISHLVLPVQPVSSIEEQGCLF
Chain of Pro-neuregulin-1, membrane-bound isoform (Homo sapiens) (Q02297 whole entry, looked up, the tested form may be a part, canonical isoform): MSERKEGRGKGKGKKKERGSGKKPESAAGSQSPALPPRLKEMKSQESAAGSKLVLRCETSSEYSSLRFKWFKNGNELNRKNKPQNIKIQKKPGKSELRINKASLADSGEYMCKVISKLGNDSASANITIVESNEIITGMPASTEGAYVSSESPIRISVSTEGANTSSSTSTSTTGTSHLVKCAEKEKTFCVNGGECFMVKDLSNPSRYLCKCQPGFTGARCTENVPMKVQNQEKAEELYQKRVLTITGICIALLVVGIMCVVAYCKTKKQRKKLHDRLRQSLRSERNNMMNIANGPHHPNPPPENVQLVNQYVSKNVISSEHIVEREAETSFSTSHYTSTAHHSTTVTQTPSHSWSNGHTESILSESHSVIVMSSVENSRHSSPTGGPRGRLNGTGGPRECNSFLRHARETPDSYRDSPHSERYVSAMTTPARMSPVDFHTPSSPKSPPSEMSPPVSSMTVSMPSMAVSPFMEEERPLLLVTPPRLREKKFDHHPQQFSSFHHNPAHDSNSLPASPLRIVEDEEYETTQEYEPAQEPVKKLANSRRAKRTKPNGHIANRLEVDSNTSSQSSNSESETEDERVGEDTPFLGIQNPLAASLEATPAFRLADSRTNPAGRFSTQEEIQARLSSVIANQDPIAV

Structure (SMILES) | composite z-score [1] | composite z-score [2] | composite z-score [3] | composite z-score [4] | composite z-score [5] | composite z-score [6] | composite z-score [7] | z-score [8] | composite z-score [9] | composite z-score [10] | composite z-score [11] | z-score [12] | z-score [13] | z-score [14] | composite z-score [15] | z-score [16] | composite z-score [17] | composite z-score [18] | composite z-score [19] | composite z-score [20]
COCCOC(=O)N1C(=O)[C@@]2(c3cc(C#Cc4ccc(OC)cc4)ccc31)[C@H](C(=O)N1CCN(c3ncccn3)CC1)[C@H]1C(=O)O[C@H](c3ccccc3)[C@H](c3ccccc3)N1[C@@H]2c1ccc(O)cc1 | 0.104 | 0.0053 | -0.144 | 0.464 | -0.202 | 0.169 | 0.542 | -1.3 (inactive) | 0.218 | -0.0994 | 0.344 | -1.94 (inactive) | -0.197 (inactive) | 0.872 (inactive) | 0.78 | 0.313 (inactive) | -0.247 | 0.587 | 0.213 | -0.0978
[N-]=[N+]=Nc1ccccc1C[C@]1(C(=O)NCCN2CCOCC2)N=C(c2ccc(OCCCO)cc2)O[C@H]1c1ccccc1 | -0.283 | 0.309 | -0.085 | 0.271 | 1.05 | 1.07 | 1.25 | -0.897 (inactive) | 0.892 | 0.0373 | 1.31 | 3.66 (inactive) | -1.17 (inactive) | -1.78 (inactive) | 3.24 | 0.681 (inactive) | 0.0029 | 0.599 | 0.482 | 0.0756
CC1CC/C=C\[C@H]2OC34C=CCN(Cc5ccccc5)C(=O)[C@H]3N(CCCCCO)C(=O)[C@@H]4C2C(=O)O1 (stereo not given in full) | 0.158 | -0.467 | -0.149 | 0.155 | -0.864 | -0.68 | 1.5 | 0.367 (inactive) | -0.677 | -0.312 | -0.822 | 0.0898 (inactive) | 0.0077 (inactive) | -0.506 (inactive) | -0.259 | -0.964 (inactive) | -0.166 | -1.07 | -0.629 | -0.206
CCOC(=O)C[C@H]1[C@H](OC(=O)c2ccccc2-c2ccccc2)[C@@H](NC(=O)c2ccc3ccccc3c2)c2cc(OCCCO)ccc2N1C(=O)c1ccc2ccccc2n1 | -0.279 | 0.353 | -0.08 | 0.443 | 0.135 | 0.0753 | 0.545 | 0.122 (inactive) | 0.484 | -0.0373 | 0.389 | 0.47 (inactive) | 0.623 (inactive) | 0.136 (inactive) | 0.998 | -0.263 (inactive) | -0.102 | 0.526 | 0.818 | -0.111
C=CCNC(=O)[C@@H]1[C@H]2C(=O)O[C@H](c3ccccc3)[C@H](c3ccccc3)N2[C@H](c2ccc(O)cc2)[C@@]12C(=O)N(C(=O)OCCOC)c1ccccc12 | -0.0042 | 1.11 | -0.0434 | 0.558 | 0.369 | 1.51 | 1.23 | 0.993 (inactive) | 0.376 | -0.0994 | 1.53 | 0.655 (inactive) | 0.625 (inactive) | 2.8 (inactive) | 3.25 | 1.11 (inactive) | -0.0458 | 0.559 | 0.509 | -0.14
CN1C(=O)C2C=CC(C(O)c3ccccn3)N(Nc3ccccc3)C2C1=O (stereo not given) | -0.0437 | 1.11 | -0.0985 | 0.479 | 0.766 | 0.838 | 0.684 | 0.595 (inactive) | 0.113 | 0.176 | 0.949 | 0.826 (inactive) | 0.632 (inactive) | 1.23 (inactive) | 0.68 | -0.324 (inactive) | 0.0524 | 0.021 | 0.186 | -0.0746
O=C1C[C@@](C(=O)NC2CC2)(c2ccc([N+](=O)[O-])cc2)[C@@H](c2ccc(CO)cc2)N1CC12CC3CC(CC(C3)C1)C2 | -0.0569 | -0.121 | -0.0111 | 0.214 | 1.4 | 0.707 | 0.745 | -0.962 (inactive) | 0.424 | -0.136 | 1.27 | -0.632 (inactive) | -1.06 (inactive) | 0.122 (inactive) | 1.61 | 0.587 (inactive) | 0.0469 | 0.883 | 1.14 | -0.0485
Cc1ccc(S[C@]2(C(=O)NCCN3CCOCC3)CC(=O)N(Cc3cc(C(F)(F)F)cc(C(F)(F)F)c3)[C@@H]2c2ccc(CO)cc2I)cc1 | 0.428 | -0.542 | -0.131 | -0.44 | -0.297 | 1.98 | 0.0049 | 0.679 (inactive) | 0.0607 | 0.0333 | 0.95 | -3.19 (inactive) | -4.73 (inactive) | 14.2 (active) | 0.509 | -1.52 (inactive) | -0.183 | -1.06 | -0.122 | -0.0828
O=C/C=C/c1ccc2c(c1)OCO2 | -0.23 | -0.508 | -0.115 | 0.182 | -0.24 | -0.31 | 0.0106 | -0.779 (inactive) | -0.158 | 0.0821 | 0.274 | -3.66 (inactive) | -16.7 (active) | -1.69 (inactive) | -0.857 | -1.98 (inactive) | -0.151 | 0.542 | 0.0863 | -0.0978
